Activity calls are given as the source filed them. Rule for the calls: active = hit-call score of the fitted dose curve at least 0.9, where 1 is the maximum; inactive = score below 0.9.

Sequence of human (CYP19A1), CYP19A1 (gene 1588) (P11511 whole entry, looked up): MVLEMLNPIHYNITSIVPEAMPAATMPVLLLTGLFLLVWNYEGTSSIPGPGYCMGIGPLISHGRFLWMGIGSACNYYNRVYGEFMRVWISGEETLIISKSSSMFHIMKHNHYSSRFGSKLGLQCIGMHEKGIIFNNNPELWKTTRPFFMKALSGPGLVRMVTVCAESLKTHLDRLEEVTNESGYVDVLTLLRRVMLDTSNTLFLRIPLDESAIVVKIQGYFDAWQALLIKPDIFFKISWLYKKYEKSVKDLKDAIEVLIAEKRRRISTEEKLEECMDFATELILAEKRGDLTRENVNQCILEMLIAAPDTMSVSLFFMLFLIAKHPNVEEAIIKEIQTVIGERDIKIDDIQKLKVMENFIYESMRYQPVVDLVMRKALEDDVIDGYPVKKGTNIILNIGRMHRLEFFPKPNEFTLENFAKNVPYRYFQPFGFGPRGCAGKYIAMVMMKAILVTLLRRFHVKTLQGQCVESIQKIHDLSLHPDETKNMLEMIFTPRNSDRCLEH

The target of this assay is human (CYP19A1), CYP19A1 (gene 1588) (UniProt P11511). The assay is described as follows: ERF_TW_ENZ_hCYP19A1: Eurofins (ERF) Enzymatic CYP450 LeadHunter Assay for human (CYP19A1). The method, then:
ERF_TW_ENZ_hCYP19A1 is a biochemical, single-readout assay that uses extracted gene-proteins in a cell-free assay. Measurements were taken 0.75 hour after chemical dosing in a 96-well plate. See CYP19A1 Human CYP450 Enzymatic Assay, Panlabs.ERF_TW_ENZ_hCYP19A1 is an assay component calculated from the ERF_TW_ENZ_hCYP19A1 assay. It is designed to measure enzyme activity using a type of enzyme reporter as detected by fluorescence intensity with spectrophotometry technology.Data from the assay component ERF_TW_ENZ_hCYP19A1 was analyzed at the assay endpoint, ERF_TW_ENZ_hCYP19A1, in the positive analysis fitting direction relative to DMSO as the negative control and baseline of activity. Using a type of enzyme reporter, loss-of-signal activity can be used to understand changes in enzymatic activity as they relate to gene CYP19A1. To generalize the intended target to other relatable targets, this assay endpoint is annotated to the cyp intended target family, where the subfamily is steroidogenesis-related.
Human recombinant CYP450 19 plus P450 reductase, expressed in baculovirus infected insect BTI-TN-5B1-4 cells is used. Test compound and/or vehicle is preincubated with 4 nM enzyme in phosphate buffer pH 7.4 for 15 minutes at 37C. […] Determination of the amount of dibenzylfluorescein remaining is read spectrofluorimetrically. […]
On to `COc1cc(CCC(=O)CC(=O)CCc2ccc(O)c(OC)c2)ccc1O`, for which the AC50 is 5.05 µM (active).

Broadly, the AC50 is the concentration at which the activity in the assay is half-maximal.
